# FBW7 act: FBW7 E3 ligase activators, primary screen, biochemical, AlphaScreen, human; F-box/WD repeat-containing protein 7 (Homo sapiens), Q969H0; AlphaScreen FBW7–phospho-cyclin E peptide binding, activator screen; normalized activity (activation), % at 26.1 µM; 650,000 compounds, 0.13% hits; AID 1259310, 2017; in the data active = normalized activity above about 1.9%;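 note: purified mutant Fbw7 with reduced substrate affinity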
# MITF primary: MITF inhibitors, primary screen, biochemical, AlphaScreen, human; 650,000 compounds, 0.91% hits; AID 1259374, 2018; inhibition, % at 2.6 µM; AlphaScreen MITF homodimerization, bead proximity signal; Microphthalmia-associated transcription factor (Homo sapiens), O75030; in the data active = inhibition above about 50%;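 note: 0% = vehicle wells with protein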
# TEAD-YAP inh: TEAD-YAP interaction inhibition, primary screen, TEAD-YAP interaction inhibitor project, luminescence, HEK-TIYL cells. TEAD-Gal4/YAP UAS-luciferase luminescence. inhibition, % at 9.12 µM. 640,000 compounds, 1.4% hits. AID 1259422, 2018; in the data active = inhibition above about 32%;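 note: 0% = median of test compound wells and 100% = reference inhibitor wells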
# GPR151 ag: activators of human GPR151, primary screen, cell-based, PathHunter beta-arrestin, luminescence; 650,000 compounds, 1% hits; PathHunter beta-arrestin GPR151 cells; activation, % at 11.2 µM; in the data active = activation above about 4.9%;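 note: 0% = median of compound wells and 100% = cells with positive control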
# An asterisk follows results filed as active. In the library only some 3.5% were active in any assay of this set; here they are far more common.
SMILES,FBW7 act,MITF primary,TEAD-YAP inh,GPR151 ag
Fc1cnc(N/N=C/c2cccs2)nc1N1CCOCC1,0,8,45*,-4
Cc1ccc(N/C(N)=N/c2nc(C)cc(N3CCCC3)n2)c(C)c1,0,4,34*,1
COc1nc(-c2ccccc2)nc(OC)c1NC(=O)c1cc([N+](=O)[O-])cc([N+](=O)[O-])c1,0,16,-2,1
CCOc1ccc(N(CC(=O)N2CCOCC2)S(C)(=O)=O)cc1,2.1*,18,14,-2
Cc1c(C(=O)OCC(=O)c2ccc(Cl)cc2)cccc1[N+](=O)[O-],0,13,-8,0
CCN(CC)C(=O)c1ccc(Oc2nnnn2-c2ccccc2)c(OC)c1,0,10,32*,0
COc1ccccc1N1CCN(C(=O)COc2ccc(Br)cc2C)CC1,0,6,49*,2
CCOc1ccc(S(=O)(=O)Nc2cc(OC)c(Cl)cc2OC)cc1,0,5,63*,0
CC(=O)Oc1ccc(C(=O)O/N=C(\N)c2ccccn2)cc1,0,-7,50*,-8
CCC(=O)Nc1nc(C)c(-c2csc(Nc3ccc(NC(C)=O)cc3)n2)s1,0,13,44*,-2
COc1ccccc1/C=C/CN1CCNC(=O)C1CC(=O)NC1CCC1 (stereo not drawn),0,-6,7,0
O=C1CSC(c2cc3c(cc2Br)OCO3)N1c1ccccc1 (stereo not drawn),0,29,2,0
CCCCCCSc1nnc2c(n1)OC(c1cccc(C)n1)Nc1ccccc1-2 (stereo not drawn),0,3,0,0
O=C(O)CSc1nnc(-c2ccc3c(c2)OCO3)o1,1,18,-4,-1
O=C(N/N=C\c1ccc(O)cc1O)c1cncc(Br)c1,0,79*,31,1
COc1cc2c(cc1NC(=O)N1CCOCC1)oc1ccccc12,1,13,-55,0
CC1CC(C)C[N+](=C2C=C(N3CCCC3)CC(C)(C)C2)C1 (stereo not drawn),0,6,77*,4
Cn1cnnc1-c1ccc(Nc2ncc(F)c(-c3ccccc3)n2)cc1,0,16,41*,1
CCOC(=O)N1CCN(C(=O)C2CCN(c3nc4ccc(CC)cc4s3)CC2)CC1,1,-7,11,0
Fc1cnc(N/N=C/c2ccc(Cl)cc2Cl)nc1N1CCOCC1,-1,-13,-29,-1
COc1ccc(CC(=O)Nc2ncc3ccc(-c4cn[nH]c4)cc3c2Cl)cc1,1,14,40*,1
O=C1c2ccc([N+](=O)[O-])cc2C(=O)N1c1ccc(I)cc1,2.2*,7,4,-1
COc1ccc(/C=C2\N=C(c3ccc(C)cc3)NC2=O)cc1OC,0,6,4,0
CC(NC(=O)c1ccccc1C(=O)O)c1ccccc1 (stereo not drawn),0,9,-5,0
Cc1sc2ncn(CC(=O)NC3CCCCC3)c(=O)c2c1S(=O)(=O)N1CCOCC1,0,-5,-9,1
SMILES,FBW7 act,MITF primary,TEAD-YAP inh,GPR151 ag
Cc1cc(N)ccc1NC(=O)CN1CCC(C)CC1,0,-11,3,-2
O=C(N1CCCC1)N1c2ccccc2Sc2ccccc21,1,12,29,-1
O=C1C(c2ccnc3ccccc23)=C(O)c2ccccc21,0,-12,53*,-2
NNC(=S)NCCc1ccc(Cl)cc1,0,5,13,0
CC(=O)NC(c1ccc(Cl)cc1)c1ccc2cccnc2c1O (stereo not drawn),-2,19,90*,2
Cc1nc(SCc2ccc(Br)cc2)n[nH]1,0,15,33*,0
COC(=O)c1ccccc1NC(=O)CSc1nc2ccsc2c(=O)n1CCN1CCCC1,0,21,3,-1
O=C(O)c1cc(O)c(O)c(O)c1,0,76*,1,1
Cc1ccc(Oc2nc3ccccn3c(=O)c2/C=C(\C#N)C(=O)NC2CCCC2)cc1,0,11,6,-5
Oc1ccc(/C=N/NC(=S)Nc2cccnc2)cc1,0,12,65*,-1
CCC(C)NC(=O)c1c(C)nc2ccccn12 (stereo not drawn),2.1*,15,11,-1
O=C(CCc1nnc(Cc2ccc3c(c2)OCO3)o1)NC1CCc2ccccc21 (stereo not drawn),0,20,15,1
O=C(Nn1c(=S)[nH]c2ccccc2c1=O)c1ccccc1,0,-11,-15,0
O=C(Cc1cn(-c2ccc(Nc3ccc(N4CCOCC4)cc3)nn2)c2ccccc12)NCc1ccccc1,0,14,48*,-1
COc1cccc2c(=O)n(CC(=O)Nc3ccc(Br)cc3)ccc12,0,15,9,4
O=C(COc1ccc(Br)cc1Br)Nc1ncn[nH]1,0,9,44*,1
NS(=O)(=O)c1ccc(N/N=C/c2ccc(O)c(O)c2O)c([N+](=O)[O-])c1,0,70*,2,3
CCN(CC)S(=O)(=O)c1ccc2c(c1)N(CC(=O)NCCOC)C(=O)CO2,-1,-18,-33,0
CCOc1cc(C2C(C(=O)OC)=CN(Cc3ccc(OC)c(OC)c3)C=C2C(=O)OC)ccc1O,1,13,48*,0
CCS(=O)(=O)Nc1ccc(-c2nnc(SCC(=O)NC(C)(C)C)o2)cc1,0,-1,-4,-2
O=C1NC(=O)N(Cc2ccco2)C(=O)/C1=C\c1ccc(-c2ccc(C(=O)O)cc2)o1,0,52*,-2,-1
CCc1nnc(NC(=O)CN2CCN(c3ccc(C(C)=O)cc3)CC2)s1,0,-9,32*,-1
O=C1CCCN1CCCNc1nc(NC2CCN(Cc3ccccc3)CC2)nc2c1ncn2CCN1CCCC1=O,0,-2,2,1
Cc1ccccc1N(C)S(=O)(=O)c1nnc(NC(=O)c2cccc(Cl)c2)s1,0,-6,9,2
CC(C)=CNC(=O)Nc1ccc2c(c1)OCCO2,0,4,-4,0
